The source of these data is PubChem BioAssay AID493025 (Johns Hopkins Ion Channel Center, 2011).

The structures appear in SMILES notation. Among all 1,000 compounds or so, about 570 (57%) were called active. How the calls were made is not given here. So high a share suggests a set chosen from earlier hits. This excerpt belongs to a sample that is enriched for actives.

For the experiment, the target named is Potassium voltage-gated channel subfamily KQT member 2 (Rattus norvegicus) (UniProt O88943). The experiment can be described thus: blockers of KCNQ2 thallium flux – cell-based, confirmation (AID 493025).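 Further: 0% = vehicle wells and values are ratio percent relative to vehicle.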 As to conditions: KCNQ2-expressing cells, at 10 µM, hits give low values.
Chain of Potassium voltage-gated channel subfamily KQT member 2 (Rattus norvegicus) (O88943 whole entry, looked up): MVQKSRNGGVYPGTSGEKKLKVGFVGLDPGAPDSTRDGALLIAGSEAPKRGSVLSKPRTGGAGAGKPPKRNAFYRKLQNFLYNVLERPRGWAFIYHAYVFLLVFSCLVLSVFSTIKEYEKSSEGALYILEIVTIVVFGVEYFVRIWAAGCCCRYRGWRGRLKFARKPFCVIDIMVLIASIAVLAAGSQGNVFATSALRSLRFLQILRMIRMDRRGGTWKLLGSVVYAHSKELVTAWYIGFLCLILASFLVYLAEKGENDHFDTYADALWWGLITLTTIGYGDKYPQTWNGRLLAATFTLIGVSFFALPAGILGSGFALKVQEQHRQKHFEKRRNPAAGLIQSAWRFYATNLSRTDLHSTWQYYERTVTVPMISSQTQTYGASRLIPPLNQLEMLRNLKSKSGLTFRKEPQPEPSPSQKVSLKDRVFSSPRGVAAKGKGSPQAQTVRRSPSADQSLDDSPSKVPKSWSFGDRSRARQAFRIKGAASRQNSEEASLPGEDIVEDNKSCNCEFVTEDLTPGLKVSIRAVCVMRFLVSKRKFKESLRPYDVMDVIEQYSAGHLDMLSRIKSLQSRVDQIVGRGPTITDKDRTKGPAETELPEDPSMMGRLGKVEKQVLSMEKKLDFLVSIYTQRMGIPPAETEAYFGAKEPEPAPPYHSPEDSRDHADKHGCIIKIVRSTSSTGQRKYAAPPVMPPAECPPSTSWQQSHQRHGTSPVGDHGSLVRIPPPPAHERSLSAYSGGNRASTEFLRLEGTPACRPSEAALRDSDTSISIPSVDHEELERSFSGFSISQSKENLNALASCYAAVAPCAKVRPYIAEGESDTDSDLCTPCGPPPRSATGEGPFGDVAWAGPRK
`CN(C)CC1Oc2ccccc2OC1(O)c1ccccc1` (configuration not stated): the activity change, negative = inhibition was -32% (active).
The result for `O=C(NC(c1ccc(Cl)cc1)P(=O)(Oc1ccccc1)Oc1ccccc1)OCc1ccccc1` (configuration not stated) reads -23% (active).
